# Data published in PubChem BioAssay (EPA / NIEHS).
# Calls of active or inactive are those of the source. Rule for the calls: active = hit-call score of the fitted dose curve at least 0.9, where 1 is the maximum; inactive = score below 0.9.
# Assays:
# Settings in all cases: mRNA level, 48 h; actives raise or lower the signal
# [1] = read-out: Cytochrome P450 7A1 (Homo sapiens) (UniProt P22680); experiment: LTEA_HepaRG_CYP7A1: Life Technologies and Expression Analysis (LTEA) Assay for Cytochrome P450 7A1 (CYP7A1) using HepaRG (AID 2283496)
# In short: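 HepaRG, 48 h exposure, 8-pt half-log series from 100 uM, 0.5% DMSO vehicle, duplicates. Readout: TaqMan qRT-PCR mRNA vs three housekeeping genes; bidirectional curve fit against DMSO baseline.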
# [2] = read-out: Glutathione S-Transferase (GSTA2), GSTA2 (gene 2939); experiment: LTEA_HepaRG_GSTA2: Life Technologies and Expression Analysis (LTEA) Assay for Glutathione S-Transferase (GSTA2) using HepaRG (AID 2283497)
# In short: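 qRT-PCR readout of GSTA2 transcript, normalized to three housekeeping genes, fitted bidirectionally against 0.5% DMSO baseline. Differentiated HepaRG cells received compound for 48 h at 8 concentrations (top 100 uM, half-log steps).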
# [3] = read-out: Glutamate-cysteine ligase catalytic (GCLC), GCLC (gene 2729); experiment: LTEA_HepaRG_GCLC: Life Technologies and Expression Analysis (LTEA) Assay for Glutamate-cysteine ligase catalytic (GCLC) using HepaRG (AID 2283498)
# In short: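 HepaRG, 48 h exposure, 8-pt half-log series from 100 uM, 0.5% DMSO vehicle; TaqMan qRT-PCR for GCLC mRNA, housekeeping-normalized; bidirectional curve fit vs DMSO baseline.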
# [4] = read-out: growth arrest and DNA damage 45 (GADD45G), GADD45G (gene 10912); experiment: LTEA_HepaRG_GADD45G: Life Technologies and Expression Analysis (LTEA) Assay for growth arrest and DNA damage 45 (GADD45G) using HepaRG (AID 2283499)
# In short: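 Gain or loss of GADD45G mRNA, quantified by TaqMan qRT-PCR against three housekeeping genes, is fitted in both directions relative to 0.5% DMSO. Human HepaRG cultures receive test chemical for 48 h at up to 100 uM.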
# [5] = read-out: Glutathione S-transferase M3 (GSTM3), GSTM3 (gene 2947); experiment: LTEA_HepaRG_GSTM3: Life Technologies and Expression Analysis (LTEA) Assay for Glutathione S-transferase M3 (GSTM3) using HepaRG (AID 2283501)
# In short: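 HepaRG, plated 48 h, then serum-free induction medium; test chemical 48 h, duplicate; 100 uM top, half-log x8, 0.5% DMSO. Read-out: GSTM3 mRNA (TaqMan qRT-PCR, Fluidigm array). Bidirectional fit vs DMSO.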
# [6] = read-out: Heat shock 70 kDa protein 1 (HSPA1A), gene 3303; experiment: LTEA_HepaRG_HSPA1A: Life Technologies and Expression Analysis (LTEA) Assay for Heat shock 70 kDa protein 1 (HSPA1A) using HepaRG (AID 2283502)
# In short: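 HSPA1A expression measured by qRT-PCR with ACTB/GAPDH/POLR2A normalization; curves fitted in both directions relative to DMSO vehicle. Exposure: 48 h in HepaRG cells, duplicate 8-point half-log series from 100 uM, 0.5% DMSO, serum-free induction medium.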
# [7] = read-out: Hypoxia-inducible factor 1-alpha (Homo sapiens) (UniProt Q16665); experiment: LTEA_HepaRG_HIF1A: Life Technologies and Expression Analysis (LTEA) Assay for Hypoxia-inducible factor 1 (HIF1A) Trancription factor using HepaRG (AID 2283503)
# In short: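 HIF1A transcript level read by qRT-PCR (ACTB, GAPDH, POLR2A normalization) after 48 h chemical exposure of HepaRG cultures. Eight half-log concentrations, top 100 uM, 0.5% DMSO vehicle, duplicates; bidirectional curve fit against DMSO baseline.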
# HGF (gene 3082) = experiment: LTEA_HepaRG_HGF: Life Technologies and Expression Analysis (LTEA) Assay for Hepatocyte Growth Facto (HGF) using HepaRG (AID 2283505)
# In short: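 Read-out is HGF transcript level by qRT-PCR, normalized to three housekeeping genes, fitted bidirectionally against 0.5% DMSO vehicle. Human HepaRG cells received test chemicals for 48 h at up to 100 uM.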
# [8] = read-out: Insulin Like Growth Factor 1 (IGF1), IGF1 (gene 3479); experiment: LTEA_HepaRG_IGF1: Life Technologies and Expression Analysis (LTEA) Assay for Insulin Like Growth Factor 1 (IGF1) using HepaRG (AID 2283506)
# In short: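 Expression measured by TaqMan qRT-PCR on a Fluidigm array, with three housekeeping genes for normalisation, after 48 h treatment of HepaRG cells. Top concentration 100 uM with half-log steps, 0.5% DMSO vehicle, bidirectional fit.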
# [9] = read-out: Intercellular Adhesion Molecule 1 (ICAM1), ICAM1 (gene 3383); experiment: LTEA_HepaRG_ICAM1: Life Technologies and Expression Analysis (LTEA) Assay for Intercellular Adhesion Molecule 1 (ICAM1) using HepaRG (AID 2283507)
# In short: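 Readout is qRT-PCR mRNA level, normalized to three housekeeping genes and fitted bidirectionally against 0.5% DMSO vehicle. Human HepaRG cultures received compound for 48 h, top concentration 100 uM with half-log dilutions.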
# [10] = read-out: Insulin-like growth factor-binding protein 1 (IGFBP1), IGFBP1 (gene 3484); experiment: LTEA_HepaRG_IGFBP1: Life Technologies and Expression Analysis (LTEA) Assay for Insulin-like growth factor-binding protein 1 (IGFBP1) using HepaRG (AID 2283508)
# In short: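 Thawed HepaRG cells are plated for 48 h, switched to serum-free induction medium, then dosed in duplicate for another 48 h (100 uM top, half-log steps). Lysates in RLT go to qRT-PCR, and gain or loss of signal is fitted relative to vehicle.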
# [11] = read-out: Interleukin 6 (IL6), IL6 (gene 3569); experiment: LTEA_HepaRG_IL6: Life Technologies and Expression Analysis (LTEA) Assay for Interleukin 6 (IL6) using HepaRG (AID 2283509)
# In short: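 qRT-PCR read-out of IL6 transcript, normalized to three housekeeping genes, after 48 h chemical exposure of HepaRG cells; 8-point half-log series, top 100 uM, 0.5% DMSO vehicle. Bidirectional curve fitting against DMSO baseline.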
# [12] = read-out: Interleukin 6 Receptor (IL6R), IL6R (gene 3570); experiment: LTEA_HepaRG_IL6R: Life Technologies and Expression Analysis (LTEA) Assay for Interleukin 6 Receptor (IL6R) using HepaRG (AID 2283510);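 for AC50: differentiated human HepaRG liver cells in serum-free induction medium; TaqMan qRT-PCR signal normalized to ACTB GAPDH and POLR2A housekeeping genes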
# In short: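 IL6R transcript level by qRT-PCR after 48 h chemical exposure (8-point, half-log, max 100 uM, 0.5% DMSO vehicle) of HepaRG cells in serum-free induction medium. Normalized to three housekeeping genes; curves fitted in both directions relative to DMSO.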
# [13] = read-out: Potassium channel subfamily K member 1 (KCNK1), KCNK1 (gene 3775); experiment: LTEA_HepaRG_KCNK1: Life Technologies and Expression Analysis (LTEA) Assay for Potassium channel subfamily K member 1 (KCNK1) using HepaRG (AID 2283511)
# In short: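 HepaRG, 48 h exposure, 8-pt half-log series top 100 uM, 0.5% DMSO vehicle, duplicates. Readout: KCNK1 transcript by qRT-PCR (Fluidigm array), housekeeping-normalized; bidirectional curve fit relative to DMSO baseline.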
# [14] = read-out: Keratin 19 (KRT19), KRT19 (gene 3880); experiment: LTEA_HepaRG_KRT19: Life Technologies and Expression Analysis (LTEA) Assay for Keratin 19 (KRT19) using HepaRG (AID 2283512)
# In short: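 KRT19 transcript levels, measured by Fluidigm qRT-PCR against three housekeeping genes, are fitted for gain or loss of signal relative to DMSO. Human HepaRG cells receive test chemicals (top 100 uM, half-log steps, 0.5% DMSO) for 48 hours.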
# [15] = read-out: JUN Transcription Factor, JUN (gene 3725); experiment: LTEA_HepaRG_JUN: Life Technologies and Expression Analysis (LTEA) Assay for JUN Transcription Factor using HepaRG (AID 2283513)
# In short: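 mRNA measured by TaqMan qRT-PCR after 48 h chemical exposure of HepaRG cultures; normalization to three housekeeping genes. Duplicate eight-point half-log curves from 100 uM in 0.5% DMSO; gain or loss fitted against DMSO baseline.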
# [16] = read-out: Lipase C (LIPC), LIPC (gene 3990); experiment: LTEA_HepaRG_LIPC: Life Technologies and Expression Analysis (LTEA) Assay for Lipase C (LIPC) using HepaRG (AID 2283514)
# In short: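 HepaRG, 48 h exposure, 8-pt half-log series from 100 uM in 0.5% DMSO, duplicates. Readout: LIPC mRNA by Fluidigm qRT-PCR, housekeeping-normalized (ACTB/GAPDH/POLR2A). Gain or loss fitted bidirectionally against DMSO baseline.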
# [17] = read-out: Lipoprotein lipase (LPL), LPL (gene 4023); experiment: LTEA_HepaRG_LPL: Life Technologies and Expression Analysis (LTEA) Assay for Lipoprotein lipase (LPL) using HepaRG (AID 2283515)
# In short: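 HepaRG, 48 h exposure, 8-pt half-log dilutions from 100 uM, 0.5% DMSO vehicle, duplicates; qRT-PCR (Fluidigm array) of LPL mRNA vs housekeeping genes; bidirectional curve fit relative to DMSO baseline.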
# [18] = read-out: 3-Hydroxy-3-Methylglutaryl-CoA Synthase 2 (HMGCS2), HMGCS2 (gene 3158); experiment: LTEA_HepaRG_HMGCS2: Life Technologies and Expression Analysis (LTEA) Assay for 3-Hydroxy-3-Methylglutaryl-CoA Synthase 2 (HMGCS2) using HepaRG (AID 2283504)
# In short: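 HepaRG, plated 48 h then switched to serum-free induction media; cmpd 8-pt, max 100 uM, 1/2-log, 0.5% DMSO, n=2, 48 h. HMGCS2 mRNA by Fluidigm TaqMan qRT-PCR, ACTB/GAPDH/POLR2A norm; bidirectional fit vs DMSO.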
# Hypoxia-inducible factor 1-alpha (Homo sapiens), sequence (Q16665 whole entry, looked up): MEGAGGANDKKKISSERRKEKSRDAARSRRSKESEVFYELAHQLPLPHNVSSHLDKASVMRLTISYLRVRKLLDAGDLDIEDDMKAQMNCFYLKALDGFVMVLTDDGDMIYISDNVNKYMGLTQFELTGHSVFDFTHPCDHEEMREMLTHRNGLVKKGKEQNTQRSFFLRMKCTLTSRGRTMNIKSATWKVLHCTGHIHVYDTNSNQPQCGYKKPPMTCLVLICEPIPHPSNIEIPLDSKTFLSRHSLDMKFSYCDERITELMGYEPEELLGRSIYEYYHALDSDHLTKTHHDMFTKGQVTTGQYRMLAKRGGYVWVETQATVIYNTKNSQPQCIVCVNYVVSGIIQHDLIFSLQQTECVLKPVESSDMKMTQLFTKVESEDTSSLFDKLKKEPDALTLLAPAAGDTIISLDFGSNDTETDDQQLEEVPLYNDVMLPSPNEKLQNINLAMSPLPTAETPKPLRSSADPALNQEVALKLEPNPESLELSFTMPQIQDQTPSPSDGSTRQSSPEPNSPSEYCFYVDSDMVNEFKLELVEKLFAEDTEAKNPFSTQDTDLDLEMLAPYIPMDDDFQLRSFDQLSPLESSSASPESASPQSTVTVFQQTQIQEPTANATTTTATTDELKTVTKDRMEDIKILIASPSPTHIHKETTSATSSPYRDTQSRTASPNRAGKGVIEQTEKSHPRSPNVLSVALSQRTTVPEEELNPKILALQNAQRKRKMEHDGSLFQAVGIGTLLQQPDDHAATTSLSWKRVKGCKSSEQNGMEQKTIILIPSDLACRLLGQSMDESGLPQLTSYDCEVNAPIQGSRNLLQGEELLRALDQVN
smiles,measurement,setting,value
COP(=O)(NC(C)=O)SC (stereo not given),outcome,[1],inactive
same,outcome,[2],inactive
same,outcome,[3],inactive
same,outcome,[4],inactive
same,outcome,[5],inactive
same,outcome,[6],inactive
same,outcome,[7],inactive
same,outcome,HGF (gene 3082),inactive
same,outcome,[8],inactive
same,outcome,[9],inactive
same,outcome,[10],inactive
same,outcome,[11],inactive
same,outcome,[12],inactive
same,outcome,[13],inactive
same,outcome,[14],inactive
same,outcome,[15],inactive
same,outcome,[16],inactive
same,outcome,[17],inactive
O=[N+]([O-])c1cc(C(F)(F)F)c(Cl)c([N+](=O)[O-])c1Nc1ncc(C(F)(F)F)cc1Cl,AC50,[1],23 µM (active)
same,AC50,[2],24.9 µM (active)
same,AC50,[3],69.3 µM (active)
same,outcome,[4],inactive
same,outcome,[5],inactive
same,outcome,[6],inactive
same,AC50,[7],31.9 µM (active)
same,outcome,HGF (gene 3082),inactive
same,AC50,[8],79.4 µM (active)
same,outcome,[9],inactive
same,AC50,[10],42.6 µM (active)
same,AC50,[11],73.9 µM (active)
same,AC50,[12],50 µM (active)
same,outcome,[13],inactive
same,AC50,[16],24.4 µM (active)
same,AC50,[17],74.1 µM (active)
CON=C(C(=O)OC)c1ccccc1CON=C(C)c1cccc(C(F)(F)F)c1,outcome,[1],inactive
same,outcome,[2],inactive
same,outcome,[3],inactive
same,outcome,[4],inactive
same,outcome,[5],inactive
same,outcome,[6],inactive
same,outcome,[7],inactive
same,outcome,HGF (gene 3082),inactive
same,AC50,[8],50 µM (active)
same,outcome,[9],inactive
same,outcome,[10],inactive
same,outcome,[11],inactive
same,outcome,[12],inactive
same,outcome,[13],inactive
same,outcome,[14],inactive
same,outcome,[16],inactive
CN(C)NC(=O)CCC(=O)O,outcome,[1],inactive
same,outcome,[2],inactive
same,outcome,[3],inactive
same,outcome,[4],inactive
same,outcome,[5],inactive
same,outcome,[6],inactive
same,outcome,[7],inactive
same,outcome,HGF (gene 3082),inactive
same,outcome,[8],inactive
same,outcome,[9],inactive
same,outcome,[10],inactive
same,outcome,[11],inactive
same,outcome,[12],inactive
same,outcome,[13],inactive
same,outcome,[14],inactive
same,outcome,[16],inactive
C[Si](Cn1cncn1)(c1ccc(F)cc1)c1ccc(F)cc1,AC50,[1],39.6 µM (active)
same,AC50,[2],72.5 µM (active)
same,outcome,[3],inactive
same,AC50,[4],33.9 µM (active)
same,AC50,[5],74.9 µM (active)
same,outcome,[6],inactive
same,outcome,[7],inactive
same,AC50,[18],47.6 µM (active)
same,outcome,HGF (gene 3082),inactive
same,AC50,[8],50 µM (active)
same,AC50,[9],81.1 µM (active)
same,AC50,[10],67.7 µM (active)
same,AC50,[11],92.6 µM (active)
same,outcome,[12],inactive
same,AC50,[13],50 µM (active)
same,outcome,[15],inactive
same,AC50,[16],26.7 µM (active)
same,AC50,[17],50 µM (active)
CC1(C(=O)Nc2ccc(O)c(Cl)c2Cl)CCCCC1,outcome,[1],inactive
same,outcome,[2],inactive
same,outcome,[3],inactive
same,outcome,[4],inactive
same,outcome,[5],inactive
same,outcome,[6],inactive
same,outcome,[7],inactive
same,outcome,[18],inactive
same,outcome,HGF (gene 3082),inactive
same,outcome,[8],inactive
same,outcome,[9],inactive
same,outcome,[10],inactive
same,outcome,[11],inactive
same,outcome,[12],inactive
same,outcome,[13],inactive
same,outcome,[15],inactive
same,outcome,[16],inactive
same,outcome,[17],inactive
CN1COCN(Cc2cnc(Cl)s2)C1=N[N+](=O)[O-],outcome,[1],inactive
same,outcome,[2],inactive
same,outcome,[3],inactive
same,outcome,[4],inactive
same,outcome,[5],inactive
same,outcome,[6],inactive
same,outcome,[7],inactive
same,outcome,[18],inactive
same,outcome,HGF (gene 3082),inactive
same,outcome,[8],inactive
same,outcome,[9],inactive
same,outcome,[10],inactive
same,outcome,[11],inactive
same,outcome,[12],inactive
same,outcome,[13],inactive
same,outcome,[14],inactive
same,outcome,[16],inactive
same,outcome,[17],inactive
